Paper PMC7862700, “An all-to-all approach to the identification of sequence-specific readers for epigenetic DNA modifications on cytosine”

Assays:
Assay in all cases: DAPPL (digital affinity profiling via proximity ligation, sequencing); 10 mM Tris-HCl pH 7.5, 50 mM NaCl, 1 mM DTT, 4% glycerol, room temperature, 30 min; GST-TFs on glutathione beads, 16-mer random dsDNA library, 0.1% formaldehyde crosslink after washing; high values mean tight binding
Conditions in all cases: protein: recombinant; tags: N-terminal GST; dsDNA, one strand shown
FLI1 = target: T1, FLI1 (Homo sapiens, UniProt Q01543 1-452)
T1 sequence: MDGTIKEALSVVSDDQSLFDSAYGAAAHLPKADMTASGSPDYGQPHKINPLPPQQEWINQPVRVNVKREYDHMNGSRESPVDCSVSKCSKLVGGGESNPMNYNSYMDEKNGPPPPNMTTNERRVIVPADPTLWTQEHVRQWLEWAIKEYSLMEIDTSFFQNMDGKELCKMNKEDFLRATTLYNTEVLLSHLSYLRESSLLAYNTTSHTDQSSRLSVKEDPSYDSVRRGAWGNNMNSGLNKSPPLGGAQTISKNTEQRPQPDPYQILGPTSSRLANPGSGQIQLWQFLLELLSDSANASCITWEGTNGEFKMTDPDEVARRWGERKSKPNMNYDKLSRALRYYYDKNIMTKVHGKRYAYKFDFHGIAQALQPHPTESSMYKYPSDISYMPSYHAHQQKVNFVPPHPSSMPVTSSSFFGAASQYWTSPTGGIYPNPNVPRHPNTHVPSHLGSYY
How it was run: (§1)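 Each value of binding signal is a hexamer's read frequency for a factor divided by the same hexamer's frequency in the tag-only sample. Barcoded, bead-captured GST fusions of human transcription factors made in yeast were pooled with that sample and incubated with 200 nmole of a random double-stranded 16-mer DNA library in Tris/NaCl/DTT/glycerol buffer at room temperature for 30 min. Washing, 0.1% formaldehyde crosslinking, proximity ligation, PCR and Illumina NextSeq500 sequencing followed.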

GABPA = target: T2, GABPA (Homo sapiens, UniProt Q06546 1-454)
T2 sequence: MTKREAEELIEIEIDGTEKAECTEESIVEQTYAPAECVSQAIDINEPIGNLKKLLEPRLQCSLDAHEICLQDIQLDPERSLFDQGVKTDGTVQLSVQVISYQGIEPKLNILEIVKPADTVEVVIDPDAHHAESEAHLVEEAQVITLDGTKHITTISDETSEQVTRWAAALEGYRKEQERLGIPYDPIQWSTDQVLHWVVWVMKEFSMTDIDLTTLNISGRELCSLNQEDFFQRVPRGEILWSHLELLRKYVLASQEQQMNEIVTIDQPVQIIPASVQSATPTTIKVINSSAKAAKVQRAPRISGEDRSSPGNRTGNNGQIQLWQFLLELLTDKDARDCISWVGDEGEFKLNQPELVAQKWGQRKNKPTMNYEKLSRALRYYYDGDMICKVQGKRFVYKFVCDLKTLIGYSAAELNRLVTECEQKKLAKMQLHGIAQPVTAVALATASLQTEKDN
How it was run: as §1

ERG = target: T3, ERG (Homo sapiens, UniProt P11308 1-479)
T3 sequence: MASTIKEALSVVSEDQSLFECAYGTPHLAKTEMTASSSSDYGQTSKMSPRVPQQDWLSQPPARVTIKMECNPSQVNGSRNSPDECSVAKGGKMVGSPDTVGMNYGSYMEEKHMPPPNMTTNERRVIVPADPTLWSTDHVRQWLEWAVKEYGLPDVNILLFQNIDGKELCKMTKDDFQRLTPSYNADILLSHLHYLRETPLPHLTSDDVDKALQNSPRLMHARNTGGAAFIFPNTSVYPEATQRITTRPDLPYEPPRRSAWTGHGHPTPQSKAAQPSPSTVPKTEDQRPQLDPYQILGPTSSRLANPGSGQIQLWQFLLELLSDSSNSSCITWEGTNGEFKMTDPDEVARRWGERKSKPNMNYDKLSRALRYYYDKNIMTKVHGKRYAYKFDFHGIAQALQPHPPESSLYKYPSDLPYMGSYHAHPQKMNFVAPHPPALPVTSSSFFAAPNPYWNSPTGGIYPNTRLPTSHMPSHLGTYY
How it was run: as §1

ELF1 = ELF1 (Homo sapiens, UniProt P32519 1-619)
Chain of ELF1 (P32519 whole entry): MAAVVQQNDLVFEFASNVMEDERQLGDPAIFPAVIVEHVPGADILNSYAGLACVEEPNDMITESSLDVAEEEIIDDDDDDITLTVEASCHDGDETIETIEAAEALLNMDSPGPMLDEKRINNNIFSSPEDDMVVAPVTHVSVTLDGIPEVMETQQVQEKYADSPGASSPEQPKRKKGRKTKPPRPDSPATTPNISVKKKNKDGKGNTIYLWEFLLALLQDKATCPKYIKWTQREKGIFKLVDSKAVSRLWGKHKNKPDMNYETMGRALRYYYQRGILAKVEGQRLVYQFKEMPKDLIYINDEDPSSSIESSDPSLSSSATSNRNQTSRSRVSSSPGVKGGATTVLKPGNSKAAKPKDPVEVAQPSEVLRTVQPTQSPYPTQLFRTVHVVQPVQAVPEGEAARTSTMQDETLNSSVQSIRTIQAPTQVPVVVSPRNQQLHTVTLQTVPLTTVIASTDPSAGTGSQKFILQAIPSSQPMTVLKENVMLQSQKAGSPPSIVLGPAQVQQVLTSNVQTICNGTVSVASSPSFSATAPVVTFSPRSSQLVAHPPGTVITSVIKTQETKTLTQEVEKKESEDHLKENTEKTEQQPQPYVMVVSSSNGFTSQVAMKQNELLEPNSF
How it was run: as §1

EHF = target: T4, EHF (Homo sapiens, UniProt Q9NZC4 1-300)
T4 sequence: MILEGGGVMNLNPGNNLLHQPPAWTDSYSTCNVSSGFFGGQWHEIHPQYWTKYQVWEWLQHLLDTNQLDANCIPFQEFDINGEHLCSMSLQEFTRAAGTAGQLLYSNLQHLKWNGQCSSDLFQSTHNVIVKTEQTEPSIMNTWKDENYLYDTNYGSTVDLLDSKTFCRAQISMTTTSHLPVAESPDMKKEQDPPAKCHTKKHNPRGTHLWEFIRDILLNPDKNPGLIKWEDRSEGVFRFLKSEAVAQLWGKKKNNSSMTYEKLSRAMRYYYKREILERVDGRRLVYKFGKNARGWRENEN
How it was run: as §1

SPI1 = SPI1 (Homo sapiens, UniProt P17947 1-270)
How it was run: as §1

SPIB = SPIB (Homo sapiens, UniProt Q01892 1-262)
Chain of SPIB (Q01892 whole entry): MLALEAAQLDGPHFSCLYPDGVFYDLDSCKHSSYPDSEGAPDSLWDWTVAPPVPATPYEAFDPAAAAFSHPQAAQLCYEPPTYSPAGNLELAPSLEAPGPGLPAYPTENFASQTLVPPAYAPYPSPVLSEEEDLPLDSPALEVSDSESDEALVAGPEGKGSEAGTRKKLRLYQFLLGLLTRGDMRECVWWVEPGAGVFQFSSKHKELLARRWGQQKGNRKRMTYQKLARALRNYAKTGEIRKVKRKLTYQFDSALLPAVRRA
How it was run: as §1

ELK3 = target: T5, ELK3 (Homo sapiens, UniProt P41970 1-407)
T5 sequence: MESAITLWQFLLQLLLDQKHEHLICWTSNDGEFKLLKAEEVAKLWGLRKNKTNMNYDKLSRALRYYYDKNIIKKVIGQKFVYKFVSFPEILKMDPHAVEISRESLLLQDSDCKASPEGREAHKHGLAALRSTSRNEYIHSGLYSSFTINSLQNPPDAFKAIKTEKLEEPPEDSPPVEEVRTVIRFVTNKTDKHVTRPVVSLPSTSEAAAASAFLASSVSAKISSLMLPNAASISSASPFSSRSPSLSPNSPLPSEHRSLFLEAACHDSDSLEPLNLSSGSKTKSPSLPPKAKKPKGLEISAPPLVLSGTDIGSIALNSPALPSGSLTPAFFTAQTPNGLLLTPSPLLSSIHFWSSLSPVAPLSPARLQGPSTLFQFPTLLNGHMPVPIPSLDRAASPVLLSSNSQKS
How it was run: as §1

ELK1 = target: T6, ELK1 (Homo sapiens, UniProt P19419 1-428)
T6 sequence: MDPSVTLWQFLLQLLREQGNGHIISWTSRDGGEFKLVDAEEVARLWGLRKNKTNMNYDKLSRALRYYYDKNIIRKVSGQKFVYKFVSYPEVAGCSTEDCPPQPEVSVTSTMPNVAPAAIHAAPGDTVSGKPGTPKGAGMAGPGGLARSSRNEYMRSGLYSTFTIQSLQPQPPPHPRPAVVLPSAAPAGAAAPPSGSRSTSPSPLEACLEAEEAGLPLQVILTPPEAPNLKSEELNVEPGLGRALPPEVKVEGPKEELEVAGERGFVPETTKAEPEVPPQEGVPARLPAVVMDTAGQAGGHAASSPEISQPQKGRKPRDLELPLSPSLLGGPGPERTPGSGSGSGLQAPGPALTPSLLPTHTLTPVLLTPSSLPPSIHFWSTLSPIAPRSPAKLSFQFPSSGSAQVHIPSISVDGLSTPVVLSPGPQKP
How it was run: as §1

## CATTAC
FLI1
  binding signal: 1.09 fold enrichment (6-mer frequency, TF over GST control)
GABPA
  binding signal: 1.2 fold enrichment (6-mer frequency, TF over GST control)
ERG
  binding signal: 1.06 fold enrichment (6-mer frequency, TF over GST control)
ELF1
  binding signal: 1.17 fold enrichment (6-mer frequency, TF over GST control)
EHF
  binding signal: 1.13 fold enrichment (6-mer frequency, TF over GST control)
SPI1
  binding signal: 1.1 fold enrichment (6-mer frequency, TF over GST control)
SPIB
  binding signal: 1.17 fold enrichment (6-mer frequency, TF over GST control)
ELK3
  binding signal: 1.15 fold enrichment (6-mer frequency, TF over GST control)

## ATCAGC
FLI1
  binding signal: 1.03 fold enrichment (6-mer frequency, TF over GST control)
ELK1
  binding signal: 1.08 fold enrichment (6-mer frequency, TF over GST control)
ELF1
  binding signal: 1.01 fold enrichment (6-mer frequency, TF over GST control)
EHF
  binding signal: 1.02 fold enrichment (6-mer frequency, TF over GST control)
SPIB
  binding signal: 1.02 fold enrichment (6-mer frequency, TF over GST control)
ELK3
  binding signal: 1.03 fold enrichment (6-mer frequency, TF over GST control)

## GTGGCT
FLI1
  binding signal: 1.23 fold enrichment (6-mer frequency, TF over GST control)
GABPA
  binding signal: 1.27 fold enrichment (6-mer frequency, TF over GST control)
ERG
  binding signal: 1.19 fold enrichment (6-mer frequency, TF over GST control)
ELF1
  binding signal: 1.11 fold enrichment (6-mer frequency, TF over GST control)
EHF
  binding signal: 1.22 fold enrichment (6-mer frequency, TF over GST control)
SPI1
  binding signal: 1.3 fold enrichment (6-mer frequency, TF over GST control)
SPIB
  binding signal: 1.18 fold enrichment (6-mer frequency, TF over GST control)

## GGGTTT
FLI1
  binding signal: 1.17 fold enrichment (6-mer frequency, TF over GST control)
GABPA
  binding signal: 1.1 fold enrichment (6-mer frequency, TF over GST control)
ERG
  binding signal: 1.1 fold enrichment (6-mer frequency, TF over GST control)
ELF1
  binding signal: 1.1 fold enrichment (6-mer frequency, TF over GST control)
EHF
  binding signal: 1.11 fold enrichment (6-mer frequency, TF over GST control)
SPI1
  binding signal: 1.05 fold enrichment (6-mer frequency, TF over GST control)
SPIB
  binding signal: 1.05 fold enrichment (6-mer frequency, TF over GST control)
ELK3
  binding signal: 1.03 fold enrichment (6-mer frequency, TF over GST control)

## CTGTAA
FLI1
  binding signal: 1.06 fold enrichment (6-mer frequency, TF over GST control)
GABPA
  binding signal: 1.07 fold enrichment (6-mer frequency, TF over GST control)
ELF1
  binding signal: 1.12 fold enrichment (6-mer frequency, TF over GST control)
EHF
  binding signal: 1.09 fold enrichment (6-mer frequency, TF over GST control)
SPI1
  binding signal: 1.11 fold enrichment (6-mer frequency, TF over GST control)
SPIB
  binding signal: 1.04 fold enrichment (6-mer frequency, TF over GST control)
ELK3
  binding signal: 1.24 fold enrichment (6-mer frequency, TF over GST control)

## AGGGCT
FLI1
  binding signal: 1.03 fold enrichment (6-mer frequency, TF over GST control)
GABPA
  binding signal: 1.05 fold enrichment (6-mer frequency, TF over GST control)
ERG
  binding signal: 1.07 fold enrichment (6-mer frequency, TF over GST control)
ELF1
  binding signal: 1.01 fold enrichment (6-mer frequency, TF over GST control)
EHF
  binding signal: 1.04 fold enrichment (6-mer frequency, TF over GST control)
ELK3
  binding signal: 1.08 fold enrichment (6-mer frequency, TF over GST control)

## TAAGCG
FLI1
  binding signal: 1.05 fold enrichment (6-mer frequency, TF over GST control)
GABPA
  binding signal: 1.01 fold enrichment (6-mer frequency, TF over GST control)
ERG
  binding signal: 1.02 fold enrichment (6-mer frequency, TF over GST control)
ELF1
  binding signal: 1.02 fold enrichment (6-mer frequency, TF over GST control)
EHF
  binding signal: 1.02 fold enrichment (6-mer frequency, TF over GST control)
SPI1
  binding signal: 1.03 fold enrichment (6-mer frequency, TF over GST control)
ELK3
  binding signal: 1.01 fold enrichment (6-mer frequency, TF over GST control)

## CGAAAT
FLI1
  binding signal: 1.05 fold enrichment (6-mer frequency, TF over GST control)
ERG
  binding signal: 1.02 fold enrichment (6-mer frequency, TF over GST control)
ELF1
  binding signal: 1.01 fold enrichment (6-mer frequency, TF over GST control)
EHF
  binding signal: 1.07 fold enrichment (6-mer frequency, TF over GST control)
SPI1
  binding signal: 1.09 fold enrichment (6-mer frequency, TF over GST control)
SPIB
  binding signal: 1.07 fold enrichment (6-mer frequency, TF over GST control)

## TTTAGT
FLI1
  binding signal: 1.13 fold enrichment (6-mer frequency, TF over GST control)
GABPA
  binding signal: 1.11 fold enrichment (6-mer frequency, TF over GST control)
ELF1
  binding signal: 1.11 fold enrichment (6-mer frequency, TF over GST control)
SPI1
  binding signal: 1.07 fold enrichment (6-mer frequency, TF over GST control)
SPIB
  binding signal: 1.12 fold enrichment (6-mer frequency, TF over GST control)
ELK3
  binding signal: 1.11 fold enrichment (6-mer frequency, TF over GST control)
